# Results: PubChem BioAssay (NCATS)
# “And” between values parts separate entries of the source, which are not always exact repeats. Identical values can stand only once. Results filed as inconclusive are left out. The source made the active and inactive calls. The call rests on the fitted dose curve; in most records, active means well fitted inhibition curve with a large enough effect; inconclusive means small, poorly fitted or top-dose-only effect; inactive means flat fitted curve, though single readings scatter.
# Tested on: KB-3-1
# Test: Cytotoxic Profiling of Annotated Libraries Using Quantitative High-Throughput Screening (AID 1296008); further: nearly all actives have a fitted effect of over 60% in size
# Conditions: Five cell lines viability, CellTiter-Glo ATP luminescence, 48-72 h; max response: stronger effect = lower value
# How it was run: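 Compounds were pin-transferred onto cells and incubated 48 or 72 hr at 37 degree Celsius, 95% humidity. CellTiter-Glo was added, plates sat 10 min at room temperature, then ATP-coupled luminescence was imaged as the viability read-out.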
# On the % scale 0 is the no-effect control and ±100 the full control effect; potency means the concentration at half of the fitted maximal effect.
Compound,max response,Potency
O=[N+]([O-])O[C@@H]1CO[C@H]2[C@@H]1OC[C@@H]2O,-3.81% (inactive),
C[C@]12CCC(=O)C[C@@H]1CC[C@@H]1[C@@H]2CC[C@]2(C)C=CC[C@@H]12,-14.2% (inactive),
C=C(C)C1CC=C(C)CC1 (configuration not stated),7.51% (inactive),
O=C1CCC(c2ccccc2)(C2CCN(Cc3ccccc3)CC2)C(=O)N1 (configuration not stated),17.5% (inactive),
CC(=O)N=c1sc(S(N)(=O)=O)nn1C,21.5% (inactive),
CC1(C)C(\C=C/C=C\C=C/C=C2/N(CCCCS(=O)(=O)O)c3ccc4ccccc4c3C2(C)C)=[N+](CCCCS(=O)(=O)[O-])c2ccc3ccccc3c21,-6.53% (inactive),
CC(C)CN(C[C@@H](O)[C@H](Cc1ccccc1)NC(=O)O[C@@H]1CCOC1)S(=O)(=O)c1ccc(N)cc1,0.899% (inactive),
Cc1cc(-c2ccc(N=Nc3c(S(=O)(=O)O)cc4cc(S(=O)(=O)O)cc(N)c4c3O)c(C)c2)ccc1N=Nc1c(S(=O)(=O)O)cc2cc(S(=O)(=O)O)cc(N)c2c1O,,9.2 µM (active)
CCCCCCCCCCCC(=O)N(CCO)CCO,-11.5% (inactive),
c1ccc2c(c1)OCC(CN1CCCCC1)O2 (configuration not stated),-16% (inactive),
CCN(CC)CCC(=O)N1c2ccccc2Sc2ccc(C(F)(F)F)cc21,2.13% (inactive),
CC(C)[C@@H]1CC[C@@H](C)C[C@H]1OC(=O)c1ccccc1O,-4.38% (inactive),
C=CC(=O)O,-9.21% (inactive),
CN[C@@H]1[C@@H](O)[C@@H](O[C@@H]2[C@@H](O)[C@H](O[C@H]3O[C@H](CN)[C@@H](O)[C@H](O)[C@H]3O)[C@@H](N)C[C@H]2NC(=O)C(O)CN)OC[C@]1(C)O (some centres not stated),36% (inactive),
O=C(O)c1cc(O)c2c(c1)[C@H]([C@H]1c3cc(C(=O)O)cc(O)c3C(=O)c3c(O[C@@H]4O[C@H](CO)[C@@H](O)[C@H](O)[C@H]4O)cccc31)c1cccc(O[C@@H]3O[C@H](CO)[C@@H](O)[C@H](O)[C@H]3O)c1C2=O,-13.8% (inactive),
COC(=O)[C@H]1[C@H]2C[C@@H]3c4[nH]c5cc(OC)ccc5c4CCN3C[C@H]2C[C@H](OC)[C@@H]1OC,14.2% (inactive),
CCCCCCCCCCCCCC(=O)OCC(COP(=O)([O-])OCC[N+](C)(C)C)OC(=O)CCCCCCCCCCCCC (configuration not stated),15.8% (inactive),
CC(C)Cc1ccc([C@@H](C)C(=O)NS(C)(=O)=O)cc1,3.61% (inactive),
O=P(O)(O)OP(=O)(O)OP(=O)(O)O,-3.72% (inactive),

Compound,max response,Potency
H-RKDVY-OH,-14.8% (inactive),
OC[C@H]1O[C@@H]2O[C@H]3[C@H](O)[C@@H](O)[C@@H](O[C@H]4[C@H](O)[C@@H](O)[C@@H](O[C@H]5[C@H](O)[C@@H](O)[C@@H](O[C@H]6[C@H](O)[C@@H](O)[C@@H](O[C@H]7[C@H](O)[C@@H](O)[C@@H](O[C@H]1[C@H](O)[C@H]2O)O[C@@H]7CO)O[C@@H]6CO)O[C@@H]5CO)O[C@@H]4CO)O[C@@H]3CO,3.87% (inactive),
CNC(=O)OCc1cccc(COC(=O)NC)n1,2.4% (inactive),
CC1CS(=O)(=O)CCN1/N=C/c1ccc([N+](=O)[O-])o1 (configuration not stated),1.84% (inactive),
CO/N=C(\C(=O)N[C@@H]1C(=O)N2C(C(=O)O)=C(C[N+]3(C)CCCC3)CS[C@H]12)c1csc(N)n1,2.85% (inactive),
CCN1C(=O)NC(c2ccccc2)C1=O (configuration not stated),16.5% (inactive),
Cc1ccccn1,-6.48% (inactive),
COc1cc2c(cc1OC)[C@@H](Cc1cc(OC)c(OC)c(OC)c1)[N+](C)(CCCOC(=O)CC/C=C/CCC(=O)OCCC[N+]1(C)CCc3cc(OC)c(OC)cc3[C@H]1Cc1cc(OC)c(OC)c(OC)c1)CC2 (some centres not stated),-6.45% (inactive) and -2.94% (inactive),
Cc1cc(C(=O)NCCc2ccc(S(=O)(=O)NC(=O)NN3CCCCCC3)cc2)no1,8.89% (inactive),
CCCCC(O)c1ccccc1 (configuration not stated),6.09% (inactive),
CN(C)CCC=C1c2ccccc2C(C)(C)c2ccccc21,-19.1% (inactive),
NC(=S)N=Nc1ccc(NN=C(N)N)cc1,-12.2% (inactive),
[O]=[Bi][O]C(=O)[O][Bi]=[O],-15.6% (inactive),
CC(C)=CCC/C(C)=C/C=C/C(C)=C/C=C/C(C)=C/C=C/C=C(C)/C=C/C=C(C)/C=C/C=C(\C)CCC=C(C)C,-16.3% (inactive),
O=C1c2ccccc2C(=O)C1c1ccc(F)cc1,-8.05% (inactive),
O=C(O)CN(CC(=O)O)CC1=CC2C(=CC1=O)Oc1cc(O)c(CN(CC(=O)O)CC(=O)O)cc1C21OC(=O)c2ccccc21 (configuration not stated),-3.16% (inactive),
OC/C=C/c1ccccc1,-5.63% (inactive),
Cc1c(O)c(=O)ccn1C,5.64% (inactive),
